Sampled rows, rich in hits. Any-hit rate of the full collection: about 7.3%.
HCV inhibitor: HCV inhibition; Huh7.5.1 HCVcc-Cre infection, luciferase reporter, 44 h; Potency, µM (titrated, usually from 41.8 µM), without a hit: at the highest dose activity change, negative = inhibition, actives largely listed as inhibitors; hit rate 3.4% among 340,000; active means well fitted inhibition curve with a large enough effect; inconclusive means small, poorly fitted or top-dose-only effect, or another doubt; inactive means no such curve, though single readings can be large or run the other way; further: potency means the concentration at half of the fitted maximal effect
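Antiviral activity was scored by luciferase reporter output from cells infected with HCVcc-Cre (~0.5 moi) in presence of compound, 44 h infection period, cells seeded 1,000/well 4 h prior.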
VACV mCherry inh: inhibitors of vaccinia virus infection (mCherry reporter signal). Vaccinia virus mCherry reporter infection, fluorescence. Potency, µM (series often up to 36.5 µM), inactives show at the top dose activity change, negative = inhibition, actives largely listed as inhibitors. hit rate 0.63% among 310,000; calls by dose curve; tested in A549 cells; further: potency means the concentration at half of the fitted maximal effect; nearly all actives have a fitted effect of over 35% in size
Vaccinia Venus: vaccinia inhibition (Venus reporter); hit rate 0.46% among 330,000; Potency, µM (top dose mostly 36.5 µM), for inactives: at the top dose activity change, negative = inhibition, usual class: inhibitors; Vaccinia virus Venus reporter expression, fluorescence; AID 720580; calls by dose curve; tested in A549 cells; further: potency means the concentration at half of the fitted maximal effect; nearly all actives have a fitted effect of over 30% in size
HCMV antiviral: inhibitors of human cytomegalovirus | hit rate 4.5% among 410,000 | activity change, negative = inhibition, % at 57.5 µM | HFF cells, HCMV-luciferase reporter, 72 h; stronger effect = lower value | AID 1259415; in the data active means activity change below about -60%; inconclusive means no clear call, values can overlap the other calls; inactive means above about -39%
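Human foreskin fibroblasts infected with luciferase-reporter HCMV at MOI 1 PFU/cell, compounds at two doses. Luciferase measured 72 h post infection; normalized to buffer-only basal and Salinomycin (10uM) controls.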
FMDV antiviral: antivirals against foot and mouth disease virus; AID 1159524; Potency, µM (doses to about 57.9 µM), for the others: top-dose activity change, negative = inhibition, most hits filed as inhibitors; FMDV antiviral cell-based qHTS; hit rate 1.2% among 410,000; calls by dose curve; tested in HEK293T cells; further: read-out not given here; potency means the concentration at half of the fitted maximal effect; nearly all actives have a fitted effect of over 45% in size
The depositor's hits bear a star; i = inactive; ? = inconclusive; nt = not tested or not shown; [ ] = dose if it differs, or a comment. On the % scale 0 is the no-effect control and ±100 the full control effect.

SMILES	HCV inhibitor	VACV mCherry inh	Vaccinia Venus	HCMV antiviral	FMDV antiviral
CN(c1ccccc1)S(=O)(=O)c1cccc(NC(=O)CCNC(=O)c2ccc([N+](=O)[O-])cc2)c1	11µM*	-10%	-16%	19	40µM*
O=C(/C=N/O)Nc1ccc2sc3ccccc3c2c1	13µM*	i[7.34 µM]	-2%[7.34 µM]	-28	27%
COc1ncc2nc(C)c(=O)n(C)c2n1	nt	nt	nt	nt	-14%
CC(=O)COc1ccc2oc(=O)cc(-c3cc4ccccc4o3)c2c1	14µM*	nt	nt	-11	-17%
Oc1ccc(Cl)c2cccnc12	?	?	-28%	-27	0%
COc1ccc2c(c1)CCC1C2=NN(/C(C)=C/C(C)=O)C1c1cccc(F)c1 (stereo unspecified)	11µM*	-27%	-26%	12	24%
COc1cccc(CCN2CCC(CNS(=O)(=O)c3cc(-c4cc(C)no4)ccc3OC)CC2)c1	7.9µM*	nt	nt	0	?
O=C1c2ccccc2C(=O)c2c1cccc2N1CCOCC1	22µM*	-19%	-5%	-22	2%
CC(C)(C)c1ccc(OCCOCCn2c(-c3ccc(Cl)cc3)nc3ccccc3c2=O)cc1	nt	-2%	-12%	5	0%
Brc1ccc(N=Nc2ccc3ccccc3n2)cc1	-25%	-1%	-3%	?	10µM*
CCn1c(=O)c([N+](=O)[O-])c(NCCc2ccc(OC)c(OC)c2)c2ccccc21	?	-9%	-14%	-72*	22µM*
N/C(Cc1ccc(Cl)cc1)=N\OC(=O)CCc1ccccc1	nt	i	-19%	18	-20%
CCOC(=O)c1ccc(N2CCN(c3cc(C)ccc3C)CC2)c(NC(=O)Nc2ccc(Cl)cc2)c1	nt	1%	-4%	21	-10%
CCOC(=O)C1CCN(C(c2cccs2)c2sc3nc(C)nn3c2O)CC1 (stereo unspecified)	-7%	i	1%	-62*	-12%
C=C1C(=O)[C@]23C[C@H]1CC[C@H]2[C@]1(C)[C@@H](OC(C)=O)CC[C@@](C)(C(=O)O)[C@H]1C[C@@H]3O	nt	5µM*	?	-66*	0%
COc1cccc(/C=N/NC(=O)CSCC(=O)Nc2ccccc2)c1O	25µM*	nt	nt	-93*	15%
Cc1cc(SC#N)cc(C)c1NC(=O)CCl	0%	-15%	-9%	-83*	-5%
CCOC(=O)c1ccccc1S(=O)(=O)N1CCN(c2nc(-c3cccs3)nc3ccccc23)CC1	nt	i	-10%	nt	nt
C=C1C(=O)[C@]23C[C@H]1CC[C@H]2[C@]1(C)[C@@H](OC(C)=O)CC[C@@](C)(C(=O)OC)[C@H]1C[C@@H]3OC(C)=O	nt	?	?	-100*	11µM*
O=C(NC(=S)Nc1ccc(-c2ccccc2)cc1)c1ccccc1	-6%	i	-7%	32	9%
O=C(CSc1c2c(nc3cc(Cl)ccc13)CCCC2)N1CCN(c2ccccc2)CC1	nt	-18%	-18%	-78*	?
COc1ccc(-c2cn3nc(N4CCC(C(=O)Nc5cc(Cl)ccc5C)CC4)sc3n2)cc1	nt	-13%	-17%	?	17%
CC(=O)Nc1ccc(OCC(=O)N2CCC(Cc3ccccc3)CC2)cc1	-29%	2%	-1%	5	?
O=c1c2cc(NC(=S)N3CCC(N4CCCCC4)CC3)ccc2nc2n1CCCCC2	1%	i	-1%	16	-16%
O=C(COC(=O)c1cc([N+](=O)[O-])ccc1N1CCOCC1)Nc1c(Cl)cccc1Cl	?	-5%	-6%	-12	-6%
SMILES	HCV inhibitor	VACV mCherry inh	Vaccinia Venus	HCMV antiviral	FMDV antiviral
CCn1nnnc1NC(=O)c1cc(Cl)c(OC)c(Cl)c1	-10%	i	-19%	-63*	-14%
CCN(C(=O)CSc1nc2ccccc2n1CC(=O)Nc1ccccc1C)c1ccccc1	nt	-21%	4%	7	7%
O=c1[nH]cc(CCc2ccccc2)c2ncncc12	nt	i	-19%	nt	nt
Cc1cc(C)nc(N/N=C/c2ccco2)n1	4%	-13%	2%	28	13%
COc1ccc2[nH]cc(CCNc3ncncc3-c3ccccc3C(F)(F)F)c2c1	nt	nt	nt	nt	-20%
Cc1nc2sc(C(c3cccs3)N3CCOCC3)c(O)n2n1 (stereo unspecified)	13%	-12%	6%	15	0%
COc1ccc(CCNCC(O)Cn2c3ccccc3c3ccccc32)cc1OC (stereo unspecified)	11µM*	nt	nt	-64*	-22%
COC(=O)C(Nc1cc(OC)ccc1OC)(c1ccccc1)C(Nc1cc(OC)ccc1OC)c1ccc(C(F)(F)F)cc1 (stereo unspecified)	nt	nt	nt	-32	nt
Cc1ccc(Cn2nc(C)c(NC(=O)c3cc(-c4ccc5c(c4)OCO5)on3)c2C)cc1	?	?	?	-60*	-24%
O=c1c2cc(NC(=S)NC3CCCCC3)ccc2nc2n1CCCCC2	?	-12%	-14%	-80*	-27%
CC(Cc1ccccc1Sc1ccc(O)cc1)N(C)C (stereo unspecified)	?	i[1.46 µM]	-20%	nt	-10%
CCNc1nc(C#N)nc(NCC)n1	nt	19%	-8%	nt	nt
Cc1cc(C)cc(-n2ccnc2SCC(=O)Nc2ccc(C)cc2C)c1	nt	i	-9%	-23	-24%
COC(=O)[C@]12C[C@H](CC(=O)NCc3cccc(C(F)(F)F)c3)C(=O)N(Cc3ccccc3)C1=C[C@H](C1CCCC1)O[C@@H]2C	nt	nt	nt	97	nt
COc1ccc(-c2cc(C)no2)cc1S(=O)(=O)Nc1cccc(C)c1	10µM*	nt	nt	16	28%
O=C(CCl)N=c1sccn1Cc1cccc2ccccc12	3.5µM*	nt	nt	-100*	?
O=C(N[C@H](C(=O)N1CCC[C@H]1C(=O)NCCc1ccccc1Cl)c1ccccc1)c1ccco1	nt	nt	nt	-22	nt
COc1cc(/C=C/[N+](=O)[O-])ccc1OC(=O)c1cc2ccccc2oc1=O	7%	-4%	-16%	-72*	-13%
Cc1nn(C)c(C)c1/C=C/C(=O)O	8%	-18%	-10%	7	1%
[Hg+][c]1ccccc1	nt	2µM*	2µM*	nt	nt
O=S(=O)(Nc1cc2nc3ccccc3nc2n1Cc1ccccc1)c1ccc(Cl)cc1	?	i	-4%	-91*	12%
Cc1cc(OCC(=O)Nc2ccc(CN3CCOCC3)cc2)c2c(C)c(C)c(=O)oc2c1	11µM*	nt	nt	49	?
COC1CC2C=C(C)C=CC=CC(=O)NC(c3ccccc3)CC=CCCC(O)CC(=O)C2=C1O (stereo unspecified)	nt	7.1µM*	2.8µM*	-100*	2.5µM*
COc1ccc2c(c1)CCc1c(C(=O)Nc3c(C)nn(Cc4ccc(C)cc4)c3C)noc1-2	nt	?	?	-96*	?
Cc1cc2c(c(-c3nc4ccccc4s3)c1)OC(CNC(=O)CCc1cccnc1)C2 (stereo unspecified)	nt	-8%	14%	nt	12%
O=C(Nc1cccs1)Nc1c(F)c(F)c(F)c(F)c1F	7%	-17%	-15%	-61*	20%
c1ccc2cnccc2c1	nt	-10%	-5%	nt	nt
CCOC(=O)c1sc2ccccc2c1S(=O)(=O)NCc1ccccc1OC	nt	-12%	-6%	-5	43%
CC(C)Oc1cccc(C(=O)C2CCCN(Cc3cnc(N4CCOCC4)s3)C2)c1 (stereo unspecified)	?	-18%	-17%	-72*	?

Source: PubChem BioAssay
